The supplement of paper PMC8728848
The full list was thinned out, with the strongest signals kept by preference.

Legend:
Experiment in all cases: glycan array binding signal (z-score within array); higher = stronger binding
Conditions in all cases: glycan notation: IUPAC condensed, linker removed
[1] = target: Fuc(a1-2)Gal
In short: (§1)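 Columns mapping to the same glycan were averaged after glycan names were converted to IUPAC-condensed notation. The data come from 3228 arrays in the Consortium for Functional Glycomics database, limited to those with an available protein sequence. Binding is reported as a within-array Z-score averaged across arrays of one protein sequence and across linkers.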

[2] = target: Fuc(a1-2)Gal(b1-3)GalNAc(b1-4)[Neu5Ac(a2-3)]Gal(b1-4)Glc
In short: as §1

[3] = target: Fuc(a1-2)Gal(b1-3)GlcNAc(b1-3)[Neu5Ac(a2-6)Gal(b1-4)GlcNAc(b1-6)]Gal(b1-4)Glc
In short: as §1

[4] = target: Fuc(a1-2)[Gal(a1-3)]Gal(b1-3)GlcNAc
In short: as §1

[5] = target: Fuc(a1-2)[Gal(a1-3)]Gal(b1-4)[Fuc(a1-3)]Glc
In short: as §1

[6] = target: Fuc(a1-2)[Gal(a1-3)]Gal(b1-4)[Fuc(a1-3)]GlcNAc(b1-3)GalNAc
In short: as §1

[7] = target: Fuc(a1-3)[Gal(b1-4)]Glc6S
In short: as §1

[8] = target: Fuc(a1-3)[Gal3S(b1-4)]Glc
In short: as §1

[9] = target: Gal(a1-3)[Gal(a1-4)]Gal(b1-4)GlcNAc
In short: as §1

[10] = target: Gal(a1-4)Gal(b1-4)GlcNAc(b1-2)Man(a1-3)[Gal(a1-4)Gal(b1-4)GlcNAc(b1-2)Man(a1-6)]Man(b1-4)GlcNAc(b1-4)GlcNAc
In short: as §1

[11] = target: Gal(b1-2)Gal
In short: as §1

[12] = target: Gal(b1-3)GlcNAc(b1-3)Gal(b1-4)GlcNAc(b1-2)Man(a1-3)[Gal(b1-3)GlcNAc(b1-3)Gal(b1-4)GlcNAc(b1-2)Man(a1-6)]Man(b1-4)GlcNAc(b1-4)GlcNAc
In short: as §1

[13] = target: Gal(b1-4)Glc
In short: as §1

[14] = target: Gal(b1-4)GlcNAc(b1-2)[Gal(b1-4)GlcNAc(b1-4)]Man(a1-3)[GlcNAc(b1-4)][Gal(b1-4)GlcNAc(b1-2)[Gal(b1-4)GlcNAc(b1-6)]Man(a1-6)]Man(b1-4)GlcNAc(b1-4)GlcNAc
In short: as §1

[15] = target: Gal(b1-4)GlcNAc(b1-3)Gal(b1-4)GlcNAc(b1-3)Gal(b1-4)GlcNAc(b1-3)Gal(b1-4)GlcNAc(b1-3)Gal(b1-4)GlcNAc(b1-2)[Gal(b1-4)GlcNAc(b1-3)Gal(b1-4)GlcNAc(b1-3)Gal(b1-4)GlcNAc(b1-3)Gal(b1-4)GlcNAc(b1-3)Gal(b1-4)GlcNAc(b1-6)]Man(a1-6)[Gal(b1-4)GlcNAc(b1-3)Gal(b1-4)GlcNAc(b1-3)Gal(b1-4)GlcNAc(b1-3)Gal(b1-4)GlcNAc(b1-3)Gal(b1-4)GlcNAc(b1-2)Man(a1-3)]Man(b1-4)GlcNAc(b1-4)[Fuc(a1-6)]GlcNAc
In short: as §1

[16] = target: Gal(b1-4)GlcNAc(b1-3)Gal(b1-4)GlcNAc(b1-3)Gal(b1-4)GlcNAc(b1-3)Gal(b1-4)GlcNAc(b1-3)Gal(b1-4)GlcNAc(b1-3)Gal(b1-4)GlcNAc(b1-2)Man(a1-3)[Gal(b1-4)GlcNAc(b1-3)Gal(b1-4)GlcNAc(b1-3)Gal(b1-4)GlcNAc(b1-3)Gal(b1-4)GlcNAc(b1-3)Gal(b1-4)GlcNAc(b1-3)Gal(b1-4)GlcNAc(b1-2)Man(a1-6)]Man(b1-4)GlcNAc(b1-4)GlcNAc
In short: as §1

[17] = target: Gal3S(b1-4)Glc6S
In short: as §1

[18] = target: Gal3S6S(b1-4)GlcNAc
In short: as §1

[19] = target: Gal3S6S(b1-4)GlcNAc6S
In short: as §1

[20] = target: GalNAc(a1-3)GalNAc(b1-3)Gal(a1-4)Gal(b1-4)Glc
In short: as §1

[21] = target: GalNAc(b1-3)GlcNAc
In short: as §1

[22] = target: GalNAc(b1-4)Gal(b1-4)Glc
In short: as §1

[23] = target: GalNAc(b1-4)GlcNAc(b1-3)GalNAc(b1-4)GlcNAc
In short: as §1

[24] = target: Glc(a1-6)Glc(a1-6)Glc
In short: as §1

[25] = target: GlcNAc(b1-3)Fuc
In short: as §1

[26] = target: GlcNAc(b1-3)Gal(b1-4)GlcNAc(b1-3)Gal(b1-4)GlcNAc(b1-2)Man(a1-3)[GlcNAc(b1-3)Gal(b1-4)GlcNAc(b1-3)Gal(b1-4)GlcNAc(b1-2)Man(a1-6)]Man(b1-4)GlcNAc(b1-4)[Fuc(a1-6)]GlcNAc
In short: as §1

[27] = target: GlcNAc(b1-3)Gal(b1-4)GlcNAc(b1-3)Gal(b1-4)GlcNAc(b1-3)Gal(b1-4)GlcNAc(b1-3)Gal(b1-4)GlcNAc(b1-2)Man(a1-3)[GlcNAc(b1-3)Gal(b1-4)GlcNAc(b1-3)Gal(b1-4)GlcNAc(b1-3)Gal(b1-4)GlcNAc(b1-3)Gal(b1-4)GlcNAc(b1-2)Man(a1-6)]Man(b1-4)GlcNAc(b1-4)[Fuc(a1-6)]GlcNAc
In short: as §1

[28] = target: GlcNAc(b1-3)Gal(b1-4)GlcNAc(b1-6)[GlcNAc(b1-3)]Gal(b1-4)GlcNAc
In short: as §1

[29] = target: GlcNAc(b1-3)[GlcNAc(b1-6)]GalNAc
In short: as §1

[30] = target: GlcNAc(b1-4)[GlcNAc(b1-6)]GalNAc
In short: as §1

[31] = target: GlcNAc6S(b1-3)Gal(b1-4)GlcNAc
In short: as §1

[32] = target: Kdn(a2-3)Gal(b1-4)[Fuc(a1-3)]GlcNAc
In short: as §1

[33] = target: Man(a1-3)[Man(a1-6)]Man(a1-6)[Man(a1-3)]Man
In short: as §1

[34] = target: Neu5Ac(a2-3)Gal(b1-3)GlcNAc6S
In short: as §1

[35] = target: Neu5Ac(a2-3)Gal(b1-4)GlcNAc(b1-2)[Neu5Ac(a2-3)Gal(b1-4)GlcNAc(b1-6)]Man(a1-6)[Neu5Ac(a2-3)Gal(b1-4)GlcNAc(b1-2)Man(a1-3)][GlcNAc(b1-4)]Man(b1-4)GlcNAc(b1-4)GlcNAc
In short: as §1

[36] = target: Neu5Ac(a2-3)Gal(b1-4)GlcNAc(b1-3)Gal(b1-4)GlcNAc(b1-6)[Gal(b1-3)]GalNAc
In short: as §1

[37] = target: Neu5Ac(a2-3)Gal(b1-4)GlcNAc(b1-6)GalNAc
In short: as §1

[38] = target: Neu5Ac(a2-6)Gal(b1-4)GlcNAc(b1-3)Gal(b1-4)GlcNAc(b1-3)Gal(b1-4)GlcNAc(b1-2)Man(a1-3)[Neu5Ac(a2-6)Gal(b1-4)GlcNAc(b1-3)Gal(b1-4)GlcNAc(b1-3)Gal(b1-4)GlcNAc(b1-2)Man(a1-6)]GalNAc
In short: as §1

[39] = target: Neu5Ac(a2-6)Gal(b1-4)GlcNAc(b1-3)[Neu5Ac(a2-6)Gal(b1-4)GlcNAc(b1-6)]GalNAc
In short: as §1

[40] = target: Neu5Ac(a2-8)Neu5Ac(a2-3)[Gal(b1-3)GalNAc(b1-4)]Gal(b1-4)Glc
In short: as §1

[41] = target: Neu5Ac(a2-8)Neu5Gc(a2-3)Gal(b1-4)GlcNAc
In short: as §1

B1: PX9961K-bvu-480-28-480 (Bacteroides vulgatus) (protein)
chain: NKIPTTMAFRTVTDVDNAVNGLYDLMSGSGYYGAAMFAYGDMKGDDMQSSEESGVCNTCYMFNHRPNSLNAGSLWGRPFYILREAWNILNAIAEGKIESGDEKKLNALKGETMAVIALCQFDLTRCFGYPYTKDKGASLGAPLIDHLVGTYENPPRSTVAQAYDFIIETLEEAVTLMSEEKNNGRMNKYAARALLARIYLYHDDNRKAFDLADQLIKDADTSGSYALYPHEKYVAAWSVEAKFGSESFFEIANSVDDTPGRDSWGYLLNWYGYQKGFVTQKYAEQMLADPGDVRGHLLEENKYAGKTVWWLYKLRGTDLKTAPLECNNVVLRLSEVYLIAAEAGCKLGGDAAVQGLGYLNEIVKRGNPDNEVTMADYTLDRVLDERSKELVGEGHRFFDLLRNGKTIVRKGGYHLPSVDEEVDWDFYKCVLPIPEDQFIFSPEMEQNPGYPKN
glycan array binding signal (z-score) [1]: -0.335
glycan array binding signal (z-score) [2]: -0.817
glycan array binding signal (z-score) [3]: -0.084
glycan array binding signal (z-score) [4]: -0.605
glycan array binding signal (z-score) [5]: 0.151
glycan array binding signal (z-score) [6]: -0.75
glycan array binding signal (z-score) [7]: 0.583
glycan array binding signal (z-score) [8]: 0.709
glycan array binding signal (z-score) [9]: 3.09
glycan array binding signal (z-score) [10]: 1.47
glycan array binding signal (z-score) [11]: 0.817
glycan array binding signal (z-score) [12]: 0.157
glycan array binding signal (z-score) [13]: -0.177
glycan array binding signal (z-score) [14]: 0.328
glycan array binding signal (z-score) [15]: 1.61
glycan array binding signal (z-score) [16]: 1.2
glycan array binding signal (z-score) [17]: 0.273
glycan array binding signal (z-score) [18]: 0.512
glycan array binding signal (z-score) [19]: 1.05
glycan array binding signal (z-score) [20]: -0.347
glycan array binding signal (z-score) [21]: 0.085
glycan array binding signal (z-score) [22]: 0.362
glycan array binding signal (z-score) [23]: -0.336
glycan array binding signal (z-score) [24]: -0.638
glycan array binding signal (z-score) [25]: 1.16
glycan array binding signal (z-score) [26]: 1.89
glycan array binding signal (z-score) [27]: 0.909
glycan array binding signal (z-score) [28]: 1.77
glycan array binding signal (z-score) [29]: -0.501
glycan array binding signal (z-score) [30]: 0.135
glycan array binding signal (z-score) [31]: 1.58
glycan array binding signal (z-score) [32]: -0.426
glycan array binding signal (z-score) [33]: 2.06
glycan array binding signal (z-score) [34]: 0.976
glycan array binding signal (z-score) [35]: 1.59
glycan array binding signal (z-score) [36]: -0.074
glycan array binding signal (z-score) [37]: -0.742
glycan array binding signal (z-score) [38]: 1.68
glycan array binding signal (z-score) [39]: -0.532
glycan array binding signal (z-score) [40]: -0.283
glycan array binding signal (z-score) [41]: 19.1
